# Measured values as given in PubChem BioAssay (NCI).
# Compounds without any hit were thinned out: in the full panel of roughly 83,000, 20% have a hit.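 In brief: 96-well plates, 48 h treatment, single concentration, percent growth endpoint.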 Values without a mark were called inactive. Activity calls are given as the source filed them. Rule for the calls: active = growth percent below 10; inactive = the rest.
# System: M14 melanoma
# Assay: NCI-60 one-dose screen, 48 h (100 = growth as untreated, 0 = no growth, -100 = all killed)
# Settings: 10 µM unless noted
row,Structure (SMILES),growth
1,O=C(Nc1cccc(-n2cc(-c3ccncc3)c(-c3ccc(O)c(Cl)c3)n2)c1)Nc1ccc(Cl)c(C(F)(F)F)c1,-34% (active)
2,CCOc1ccccc1C(=O)OCC(=O)Nc1cccc(S(=O)(=O)N(C)C)c1,107%
3,Cn1c(N)c(N=O)c(=O)[nH]c1=O,97.9%
4,Cc1nn(-c2ccc(Br)cc2)c2nc3c(nc12)C(=O)C(=O)c1ccccc1-3,98.2%
5,Cc1nn(-c2ccccc2)c2nc(Cl)c(/C=C/C(=O)c3ccccc3)c(-c3ccccc3)c12,90.1%
6,S=C(Nc1ccc(C2=NCCN2)cc1)Nc1ccc(C2=NCCN2)cc1,94.5%
7,COc1ccc(C(=O)/C=C/c2c(Cl)nc3c(c(C)nn3-c3ccccc3)c2-c2ccc(Br)cc2)cc1,100%
8,O=C1c2ccccc2-c2c1nc1ccccc1[n+]2[O-],97.9%
9,Cc1c(C(N)=O)sc2c1c(=O)n(Cc1ccccc1)c1nnc(S(=O)(=O)CC(=O)Nc3ccc(Cl)cc3)n21,45.2%
10,OCCOc1c(Cl)cc(Cl)cc1Cl,107%
11,O=C1Nc2ccc(F)cc2/C1=C/c1nc(-c2ccc(F)cc2)n2ccccc12,83.2%
12,CCOC(=O)C(C(C)=O)c1nc2sc3cc(Cl)ccc3n2c(=N)c1C#N (centres undefined),77.8%
13,Cc1nn(-c2ccc(Cl)cc2)c2nc3c(nc12)c(=O)oc1ccccc13,107%
14,Cc1nn(-c2ccccc2)c2ncc3c(c12)C(=O)N(Cc1ccccc1)C3=O,68.7%
15,OC(CCC(O)(c1ccccc1)c1ccccc1)(c1ccccc1)c1ccccc1,96.1%
16,S=C(c1ccccc1)N1CCN(c2cccc(Cl)c2)CC1,113%
17,COc1cc(OC)c2cc(C(=O)O)c(=O)oc2c1,103%
18,Cc1c(C(N)=O)sc2ncn(Cc3ccccc3)c(=O)c12,105%
19,O=C1CN(CO)C(=O)CN1CO,104%

row,Structure (SMILES),growth
1,O=C(COC(=O)[C@H](C[Se][Se]C[C@H](NC(=O)c1ccc(Br)cc1F)C(=O)OCC(=O)c1ccc(F)cc1)NC(=O)c1ccc(Br)cc1F)c1ccc(F)cc1,-64.6% (active)
2,CCOC(=O)C1C(=O)OC2CCCCC21 (centres undefined),98.3%
3,COC(=O)[C@]1(CCSC)N[C@H](c2cn(-c3ccccc3)nc2C)[C@@H]2C(=O)N(c3ccccc3)C(=O)[C@@H]21,95.9%
4,Cc1c(C(N)=O)sc2c1c(=O)n(Cc1ccccc1)c1nnc(SCC(=O)Nc3ccc(Cl)cc3)n21,40.5%
5,O=C1OC(c2ccc(-c3ccccc3)cc2)=C/C1=C/c1cccs1,90.3%
6,Oc1ccccc1/C=N\Nc1ccccc1,39.4%
7,CCCCn1c(Cc2ccc(Cl)cc2)nc2cc(OC)c(OC)cc2c1=O,79.2%
8,Cn1[nH]cc(/C=N/C(N)=O)c1=O,107%
9,Cc1[nH]n(C(N)=S)c(=O)c1N=Nc1ccc(F)c(Cl)c1,100%
10,CCSc1nnc2n(Cc3ccccc3)c(=O)c3c(C)c(C(N)=O)sc3n12,112%
11,Cc1cc(C)c(OC(=O)CSc2nc3ccccc3c(=O)n2CCc2ccccc2)cc1C,102%
12,NC(=O)SCC(=O)Nc1ccccc1-c1ccccc1,97.7%
13,Cc1nn(-c2ccc(Cl)cc2)c2nc3c(nc12)C(=O)C(=O)c1ccccc1-3,75.5%
14,O=C(c1ccccc1)c1ccccc1Cl,101%
15,COc1cc(OC)c2sc(-c3ccc(-n4cncc4-c4ccc(N)cc4)cc3)nc2c1,76.4%
16,O=C(CSc1nc2c(n1Nc1ccccc1)-c1ccccc1SC2)Nc1nc(-c2ccc(Cl)cc2)cs1,59.9%
17,CN=C(NC)N/N=C(C)\C=N\NC(=NC)NC,101%
18,OC(Cc1cccnc1)c1ccccc1 (centres undefined),106%
19,N#Cc1c(N2CCOCC2)nc2sc3cc(Cl)ccc3n2c1=N,111%

# System: HCT-15 colon
# Assay: as above
# Settings: 10 µM unless noted
row,Structure (SMILES),growth
1,O=C(Nc1cccc(-n2cc(-c3ccncc3)c(-c3ccc(O)c(Cl)c3)n2)c1)Nc1ccc(Cl)c(C(F)(F)F)c1,17.3%
2,CCOc1ccccc1C(=O)OCC(=O)Nc1cccc(S(=O)(=O)N(C)C)c1,123%
3,Cn1c(N)c(N=O)c(=O)[nH]c1=O,112%
4,Cc1nn(-c2ccc(Br)cc2)c2nc3c(nc12)C(=O)C(=O)c1ccccc1-3,90.5%
5,Cc1nn(-c2ccccc2)c2nc(Cl)c(/C=C/C(=O)c3ccccc3)c(-c3ccccc3)c12,101%
6,S=C(Nc1ccc(C2=NCCN2)cc1)Nc1ccc(C2=NCCN2)cc1,101%
7,COc1ccc(C(=O)/C=C/c2c(Cl)nc3c(c(C)nn3-c3ccccc3)c2-c2ccc(Br)cc2)cc1,102%
8,O=C1c2ccccc2-c2c1nc1ccccc1[n+]2[O-],101%
9,Cc1c(C(N)=O)sc2c1c(=O)n(Cc1ccccc1)c1nnc(S(=O)(=O)CC(=O)Nc3ccc(Cl)cc3)n21,73.1%
10,OCCOc1c(Cl)cc(Cl)cc1Cl,104%
11,O=C1Nc2ccc(F)cc2/C1=C/c1nc(-c2ccc(F)cc2)n2ccccc12,105%
12,CCOC(=O)C(C(C)=O)c1nc2sc3cc(Cl)ccc3n2c(=N)c1C#N (centres undefined),122%
13,Cc1nn(-c2ccc(Cl)cc2)c2nc3c(nc12)c(=O)oc1ccccc13,103%
14,Cc1nn(-c2ccccc2)c2ncc3c(c12)C(=O)N(Cc1ccccc1)C3=O,86.3%
15,OC(CCC(O)(c1ccccc1)c1ccccc1)(c1ccccc1)c1ccccc1,100%
16,S=C(c1ccccc1)N1CCN(c2cccc(Cl)c2)CC1,105%
17,COc1cc(OC)c2cc(C(=O)O)c(=O)oc2c1,106%
18,O=C1CN(CO)C(=O)CN1CO,106%

row,Structure (SMILES),growth
1,O=C(COC(=O)[C@H](C[Se][Se]C[C@H](NC(=O)c1ccc(Br)cc1F)C(=O)OCC(=O)c1ccc(F)cc1)NC(=O)c1ccc(Br)cc1F)c1ccc(F)cc1,-42.6% (active)
2,CCOC(=O)C1C(=O)OC2CCCCC21 (centres undefined),101%
3,COC(=O)[C@]1(CCSC)N[C@H](c2cn(-c3ccccc3)nc2C)[C@@H]2C(=O)N(c3ccccc3)C(=O)[C@@H]21,112%
4,Cc1c(C(N)=O)sc2c1c(=O)n(Cc1ccccc1)c1nnc(SCC(=O)Nc3ccc(Cl)cc3)n21,82.5%
5,O=C1OC(c2ccc(-c3ccccc3)cc2)=C/C1=C/c1cccs1,98.1%
6,Oc1ccccc1/C=N\Nc1ccccc1,25.6%
7,CCCCn1c(Cc2ccc(Cl)cc2)nc2cc(OC)c(OC)cc2c1=O,75.4%
8,Cn1[nH]cc(/C=N/C(N)=O)c1=O,105%
9,Cc1[nH]n(C(N)=S)c(=O)c1N=Nc1ccc(F)c(Cl)c1,104%
10,CCSc1nnc2n(Cc3ccccc3)c(=O)c3c(C)c(C(N)=O)sc3n12,97.9%
11,Cc1cc(C)c(OC(=O)CSc2nc3ccccc3c(=O)n2CCc2ccccc2)cc1C,52.7%
12,NC(=O)SCC(=O)Nc1ccccc1-c1ccccc1,107%
13,Cc1nn(-c2ccc(Cl)cc2)c2nc3c(nc12)C(=O)C(=O)c1ccccc1-3,73.9%
14,O=C(c1ccccc1)c1ccccc1Cl,104%
15,COc1cc(OC)c2sc(-c3ccc(-n4cncc4-c4ccc(N)cc4)cc3)nc2c1,69.7%
16,CN=C(NC)N/N=C(C)\C=N\NC(=NC)NC,101%
17,OC(Cc1cccnc1)c1ccccc1 (centres undefined),104%
18,N#Cc1c(N2CCOCC2)nc2sc3cc(Cl)ccc3n2c1=N,102%
